Of roughly 8,800 targets only a part is listed; those with a hit were picked by preference. About 0.5% of all pairs of compound and target were hits. Unmarked numbers belong to inactive results.

Chain of UniProt Q9ULX3 (Q9ULX3 whole entry, looked up): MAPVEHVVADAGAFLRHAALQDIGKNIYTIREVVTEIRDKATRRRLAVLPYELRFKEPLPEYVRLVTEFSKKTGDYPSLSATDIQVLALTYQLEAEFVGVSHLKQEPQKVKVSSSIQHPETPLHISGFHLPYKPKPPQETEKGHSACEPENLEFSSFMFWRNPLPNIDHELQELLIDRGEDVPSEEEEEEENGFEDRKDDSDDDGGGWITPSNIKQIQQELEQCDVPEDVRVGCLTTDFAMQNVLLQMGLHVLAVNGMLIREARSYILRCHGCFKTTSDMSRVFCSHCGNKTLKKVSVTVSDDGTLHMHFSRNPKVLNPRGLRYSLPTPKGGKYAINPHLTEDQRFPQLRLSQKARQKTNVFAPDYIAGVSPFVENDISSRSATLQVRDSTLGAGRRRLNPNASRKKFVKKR
Chain of UniProt O43913 (O43913 whole entry, looked up): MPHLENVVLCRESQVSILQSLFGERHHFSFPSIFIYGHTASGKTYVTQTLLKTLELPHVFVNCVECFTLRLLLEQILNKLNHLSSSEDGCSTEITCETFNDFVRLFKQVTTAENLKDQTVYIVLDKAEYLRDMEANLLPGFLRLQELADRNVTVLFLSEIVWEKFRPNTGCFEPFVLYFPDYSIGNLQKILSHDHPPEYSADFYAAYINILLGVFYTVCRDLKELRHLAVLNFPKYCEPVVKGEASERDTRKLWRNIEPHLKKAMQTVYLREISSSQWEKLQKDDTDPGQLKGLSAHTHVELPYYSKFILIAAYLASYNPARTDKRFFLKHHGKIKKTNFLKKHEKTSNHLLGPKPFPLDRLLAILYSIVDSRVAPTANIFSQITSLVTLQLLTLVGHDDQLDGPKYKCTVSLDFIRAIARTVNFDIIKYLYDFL
Chain of UniProt Q9NVE7 (Q9NVE7 whole entry, looked up): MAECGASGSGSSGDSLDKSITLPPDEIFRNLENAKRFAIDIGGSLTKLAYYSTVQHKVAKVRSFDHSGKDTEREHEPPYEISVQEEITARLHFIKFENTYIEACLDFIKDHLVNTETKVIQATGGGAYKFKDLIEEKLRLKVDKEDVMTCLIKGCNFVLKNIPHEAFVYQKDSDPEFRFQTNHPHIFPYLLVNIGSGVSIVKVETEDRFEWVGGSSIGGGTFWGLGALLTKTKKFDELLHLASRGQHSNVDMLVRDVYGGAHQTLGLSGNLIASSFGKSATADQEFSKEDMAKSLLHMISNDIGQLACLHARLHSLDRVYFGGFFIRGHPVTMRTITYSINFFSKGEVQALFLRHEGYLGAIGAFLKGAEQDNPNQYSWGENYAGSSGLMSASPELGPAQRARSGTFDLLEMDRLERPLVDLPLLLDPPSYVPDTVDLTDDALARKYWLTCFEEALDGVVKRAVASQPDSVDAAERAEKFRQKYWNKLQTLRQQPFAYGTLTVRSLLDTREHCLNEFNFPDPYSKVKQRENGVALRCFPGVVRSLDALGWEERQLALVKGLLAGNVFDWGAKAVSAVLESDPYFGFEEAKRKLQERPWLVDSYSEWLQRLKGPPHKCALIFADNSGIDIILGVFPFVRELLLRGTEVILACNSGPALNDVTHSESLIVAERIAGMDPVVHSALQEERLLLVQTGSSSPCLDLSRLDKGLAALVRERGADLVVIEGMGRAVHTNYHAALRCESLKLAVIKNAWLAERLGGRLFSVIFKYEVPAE
Chain of UniProt Q8TDX7 (Q8TDX7 whole entry, looked up): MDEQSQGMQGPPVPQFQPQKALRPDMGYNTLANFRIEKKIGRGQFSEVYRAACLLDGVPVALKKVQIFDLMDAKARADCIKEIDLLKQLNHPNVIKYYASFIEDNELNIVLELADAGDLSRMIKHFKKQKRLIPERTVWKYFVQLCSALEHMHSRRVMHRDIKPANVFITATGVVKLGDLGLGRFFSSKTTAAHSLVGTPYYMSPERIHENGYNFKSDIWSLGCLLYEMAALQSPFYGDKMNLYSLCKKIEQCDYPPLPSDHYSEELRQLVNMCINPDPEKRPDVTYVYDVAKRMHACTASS
Chain of UniProt Q9UFN0 (Q9UFN0 whole entry, looked up): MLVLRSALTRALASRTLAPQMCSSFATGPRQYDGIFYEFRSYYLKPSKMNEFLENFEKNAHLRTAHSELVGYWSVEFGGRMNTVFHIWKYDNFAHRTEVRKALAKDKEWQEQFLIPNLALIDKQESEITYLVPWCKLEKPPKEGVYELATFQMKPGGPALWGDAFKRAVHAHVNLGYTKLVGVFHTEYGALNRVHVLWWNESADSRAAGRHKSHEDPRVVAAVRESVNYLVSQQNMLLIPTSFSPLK
Chain of UniProt Q13423 (Q13423 whole entry, looked up): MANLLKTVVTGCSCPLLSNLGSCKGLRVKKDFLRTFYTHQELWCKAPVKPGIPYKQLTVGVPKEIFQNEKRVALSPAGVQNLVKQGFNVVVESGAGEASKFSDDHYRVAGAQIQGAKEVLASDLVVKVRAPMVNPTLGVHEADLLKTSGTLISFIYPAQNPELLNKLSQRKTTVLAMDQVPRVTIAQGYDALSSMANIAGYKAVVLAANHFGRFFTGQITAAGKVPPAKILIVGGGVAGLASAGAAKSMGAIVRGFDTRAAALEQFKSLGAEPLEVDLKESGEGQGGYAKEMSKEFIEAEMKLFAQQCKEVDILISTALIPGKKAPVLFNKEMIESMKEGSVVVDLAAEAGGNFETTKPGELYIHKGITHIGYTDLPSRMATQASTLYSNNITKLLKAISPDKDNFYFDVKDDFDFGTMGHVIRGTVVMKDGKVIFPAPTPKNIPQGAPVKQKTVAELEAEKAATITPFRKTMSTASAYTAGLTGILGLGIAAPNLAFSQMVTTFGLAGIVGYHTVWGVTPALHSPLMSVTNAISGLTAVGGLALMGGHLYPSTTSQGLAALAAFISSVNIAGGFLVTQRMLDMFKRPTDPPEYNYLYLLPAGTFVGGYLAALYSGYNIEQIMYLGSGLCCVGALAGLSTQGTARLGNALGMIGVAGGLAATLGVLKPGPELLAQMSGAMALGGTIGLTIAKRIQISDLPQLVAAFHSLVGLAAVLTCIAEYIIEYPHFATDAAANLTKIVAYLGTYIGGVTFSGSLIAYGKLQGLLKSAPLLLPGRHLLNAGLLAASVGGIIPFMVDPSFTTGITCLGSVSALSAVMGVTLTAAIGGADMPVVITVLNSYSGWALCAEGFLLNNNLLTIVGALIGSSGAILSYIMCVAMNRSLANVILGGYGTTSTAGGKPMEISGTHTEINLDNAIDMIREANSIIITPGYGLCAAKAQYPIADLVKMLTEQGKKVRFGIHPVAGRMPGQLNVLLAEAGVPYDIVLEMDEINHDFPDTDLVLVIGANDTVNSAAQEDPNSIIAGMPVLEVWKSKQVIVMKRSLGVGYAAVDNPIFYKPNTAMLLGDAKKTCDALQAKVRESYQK
Chain of UniProt Q6N063 (Q6N063 whole entry, looked up): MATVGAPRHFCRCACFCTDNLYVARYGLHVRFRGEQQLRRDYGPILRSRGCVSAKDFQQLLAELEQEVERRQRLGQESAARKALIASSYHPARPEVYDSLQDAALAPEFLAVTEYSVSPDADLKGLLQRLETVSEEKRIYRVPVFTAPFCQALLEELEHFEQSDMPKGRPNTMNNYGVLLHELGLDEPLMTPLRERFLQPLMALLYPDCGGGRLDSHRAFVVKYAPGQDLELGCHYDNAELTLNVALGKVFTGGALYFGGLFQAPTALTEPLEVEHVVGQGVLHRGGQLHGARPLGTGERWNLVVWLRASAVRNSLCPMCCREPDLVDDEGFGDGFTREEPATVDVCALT
Chain of UniProt P08651 (P08651 whole entry, looked up): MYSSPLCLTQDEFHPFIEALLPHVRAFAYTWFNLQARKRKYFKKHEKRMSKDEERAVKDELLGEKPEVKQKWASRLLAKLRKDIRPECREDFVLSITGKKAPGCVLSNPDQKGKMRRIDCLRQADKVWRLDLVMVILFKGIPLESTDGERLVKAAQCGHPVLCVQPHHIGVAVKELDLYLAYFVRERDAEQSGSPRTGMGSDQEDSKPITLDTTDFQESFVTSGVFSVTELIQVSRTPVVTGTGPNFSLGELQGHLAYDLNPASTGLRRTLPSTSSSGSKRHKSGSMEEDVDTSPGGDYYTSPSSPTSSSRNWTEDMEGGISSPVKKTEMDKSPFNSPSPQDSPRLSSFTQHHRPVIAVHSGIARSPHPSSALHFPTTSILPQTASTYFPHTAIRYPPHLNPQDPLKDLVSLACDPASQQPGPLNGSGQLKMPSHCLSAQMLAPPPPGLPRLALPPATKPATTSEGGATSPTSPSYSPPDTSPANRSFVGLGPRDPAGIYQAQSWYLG
Chain of UniProt Q9BZD4 (Q9BZD4 whole entry, looked up): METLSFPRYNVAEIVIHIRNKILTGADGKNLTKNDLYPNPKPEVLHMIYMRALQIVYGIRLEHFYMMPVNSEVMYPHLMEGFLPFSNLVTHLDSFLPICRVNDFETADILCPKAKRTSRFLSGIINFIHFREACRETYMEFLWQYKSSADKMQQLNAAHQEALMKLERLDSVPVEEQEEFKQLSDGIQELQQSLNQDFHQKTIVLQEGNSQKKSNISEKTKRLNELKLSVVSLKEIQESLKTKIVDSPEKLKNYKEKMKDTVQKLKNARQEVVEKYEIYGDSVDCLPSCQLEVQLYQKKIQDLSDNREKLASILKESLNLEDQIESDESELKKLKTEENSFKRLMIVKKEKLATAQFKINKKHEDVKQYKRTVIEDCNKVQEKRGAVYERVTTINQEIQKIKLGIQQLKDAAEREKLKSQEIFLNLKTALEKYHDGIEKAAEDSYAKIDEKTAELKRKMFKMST
Chain of UniProt Q9Y530 (Q9Y530 whole entry, looked up): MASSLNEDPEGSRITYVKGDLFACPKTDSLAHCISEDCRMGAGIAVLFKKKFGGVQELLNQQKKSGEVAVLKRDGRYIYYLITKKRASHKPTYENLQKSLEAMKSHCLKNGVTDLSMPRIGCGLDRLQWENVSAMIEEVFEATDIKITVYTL
Chain of UniProt Q9NZJ9 (Q9NZJ9 whole entry, looked up): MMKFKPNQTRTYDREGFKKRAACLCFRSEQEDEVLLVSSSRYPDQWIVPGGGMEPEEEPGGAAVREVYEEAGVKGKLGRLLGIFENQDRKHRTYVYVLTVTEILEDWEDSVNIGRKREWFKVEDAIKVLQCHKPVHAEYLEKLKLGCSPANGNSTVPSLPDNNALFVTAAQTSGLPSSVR

Compound in this experiment: C1CCN(C1)C(=O)NC2=CC=CC(=C2)NC3=NC=C(C(=N3)NCCC4=CN=CN4)Br
Put plainly: log2 fold change, soluble protein after heating vs DMSO (PISA); higher = thermal stabilisation; K562 lysate, 10 uM; active = over 0.2 and 3.5 SD of the protein, either way, in both replicates (recomputed). An outline of the steps:
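Dounce homogenisation of K562 pellets in PBS pH 7.4 with 1 mM MgCl2 produced a crude extract, used at 1 mg/mL protein. Exposure to 10 μM compound lasted 30 min, and aliquots were then heated for 3 min across 48°C-58°C, pooled and brought to 0.5% NP-40 at 4°C. The supernatant after 21,000xg for 90 min was quantified by TMTpro 16plex LC-MS/MS with channel sums equalised. Duplicate values are given as log-two fold change in thermal stability relative to solvent controls.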
For the target NUP93 (UniProt Q8N1F7), the log2 fold change is 0.002.
In the case of PANK4 (UniProt Q9NVE7) it was -0.002; in that of NIPSNAP3A (UniProt Q9UFN0), -0.012.
In the case of OSBP2 (UniProt Q969R2) it was 0.037.
In the case of MTCH2 (UniProt Q9Y6C9) it was -0.033; in that of NUP160 (UniProt Q12769), -0.029; in that of NEK7 (UniProt Q8TDX7), 0.011.
Turning to NLRP2 (UniProt Q9NX02), the log2 fold change was 0.01.
The same measure for NUMB (UniProt P49757): -0.107; for NEK9 (UniProt Q8TD19): 0.083; for MSH6 (UniProt P52701): 0.
In the case of NIFK (UniProt Q9BYG3) it was -0.02.
In the case of OGFOD2 (UniProt Q6N063) it was 0.003.
Regarding NFATC1 (UniProt O95644), the log2 fold change was 0.044.
In the case of NFIC (UniProt P08651) it was -0.016; in that of OARD1 (UniProt Q9Y530), -0.036; in that of NOB1 (UniProt Q9ULX3), -0.016.
The same measure for NARS2 (UniProt Q96I59): 0.027.
In the case of NUP188 (UniProt Q5SRE5) it was 0.027; in that of NFKBIE (UniProt O00221), -0.078; in that of NNT (UniProt Q13423), 0.
On to ORC5 (UniProt O43913), for which the log2 fold change is -0.085.
For the target MYO1D (UniProt O94832), the log2 fold change was 0.015.
In the case of OTUD7B (UniProt Q6GQQ9) it was -0.002; in that of NUF2 (UniProt Q9BZD4), -0.039.
In the case of PBK (UniProt Q96KB5) it was -0.007; in that of NUDT4 (UniProt Q9NZJ9), 0.059.
In the case of MYD88 isoform 6 (UniProt Q99836) it was 0.032; in that of MRPL53 (UniProt Q96EL3), -0.07; in that of MTMR6 (UniProt Q9Y217), -0.013.
As to NELFCD (UniProt Q8IXH7), the log2 fold change is -0.004.
The same measure for NPLOC4 isoform 2 (UniProt Q8TAT6): -0.012.
In the case of NCOR2 (UniProt C9J0Q5) it was -0.002; in that of NUDT5 (UniProt Q9UKK9), -0.026; in that of NMT1 (UniProt P30419), -0.012.
In the case of PARD3 (UniProt Q8TEW0) it was 0.067.
